Only some compounds are listed: those with a hit (about 3.2% of all), similar ones and a draw of the others.
MsrA inh – inhibits bovine methionine sulfoxide reductase A; purified bovine MsrA, absorbance read-out; inhibition, % at 15.5 µM; actives 0.75% (n = 360,000); AID 651718
HGIII-sPLA2 inh – Inhibits HGIII-sPLA2 liposome hydrolysis, primary screen | Q9NZ20 | QFRET BODIPY PC-A2 liposome hydrolysis, fluorescence | inhibition, % at 12.2 µM | actives 0.56% (n = 370,000);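 active = inhibition above mean plus 3 SD of compounds lying within the high and low control bounds, cut at about 19% in these data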
Target sequence (Q9NZ20 whole entry, looked up): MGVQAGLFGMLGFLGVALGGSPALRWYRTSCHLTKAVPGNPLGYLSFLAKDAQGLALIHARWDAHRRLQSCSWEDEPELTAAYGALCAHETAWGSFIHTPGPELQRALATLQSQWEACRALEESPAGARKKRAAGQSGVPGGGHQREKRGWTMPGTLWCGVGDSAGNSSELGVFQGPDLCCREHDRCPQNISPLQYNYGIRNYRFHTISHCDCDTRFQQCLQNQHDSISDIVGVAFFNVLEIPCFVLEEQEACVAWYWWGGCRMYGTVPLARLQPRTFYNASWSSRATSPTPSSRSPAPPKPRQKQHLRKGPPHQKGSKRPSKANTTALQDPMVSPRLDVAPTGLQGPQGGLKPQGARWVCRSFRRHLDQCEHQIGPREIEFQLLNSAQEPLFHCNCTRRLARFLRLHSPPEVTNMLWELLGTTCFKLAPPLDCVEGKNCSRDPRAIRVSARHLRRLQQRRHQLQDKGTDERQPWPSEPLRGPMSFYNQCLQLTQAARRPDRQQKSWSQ
rCAG binder – r(CAG) repeat RNA binding. TO-PRO-1 dye displacement fluorescence. inhibition, % at 3 µM. actives 1.3% (n = 370,000). AID 651821;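 active = inhibition above the plate cutoff, the mean of all test compounds on that plate plus 3 SD, cut at about 35% in these data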;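 also: higher means more dye released from RNA so lower well fluorescence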
PG9 binder – small molecules binding HIV-1 gp120 antibody PG9 | TR-FRET gp120-PG9 antibody binding | actives 0.43% (n = 360,000) | inhibition, % at 6.7 µM; in the data active = inhibition above about 8.5%
MsrA act – activators of bovine methionine sulfoxide reductase A | AID 602163 | actives 0.3% (n = 360,000) | purified bovine MsrA, absorbance read-out | activation, % at 10.6 µM; in the data active = activation above about 7.5%
MsrA conf – bovine MsrA inhibition, confirmed; AID 651822; shares compounds with MsrA inh; purified bovine MsrA, absorbance read-out; inhibition, % at 15.5 µM; actives 41% (n = 2,300);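 also: coupled to thioredoxin reductase with NADPH and selenocystamine and DMSO as substrate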
A number is an active result. Rule as the data show it, unless noted: active = inhibition above about 4.5%; inactive = the rest.

Results for COc1ccc(-c2csc3nc(C)n(-n4cccc4)c(=O)c23)cc1 ?
MsrA inh: 8.6; HGIII-sPLA2 inh: inactive; rCAG binder: inactive; PG9 binder: inactive; MsrA act: inactive; MsrA conf: inactive

What do the screens show for `CCc1occc(=O)c1Oc1cc(NN2CCCCC2)c([N+](=O)[O-])cc1[N+](=O)[O-]`?
MsrA inh: 13; HGIII-sPLA2 inh: inactive; rCAG binder: inactive; PG9 binder: inactive; MsrA act: inactive; MsrA conf: 9.0

What do the screens show for `O=C(Nc1ccc(N2CCOCC2)cc1)c1ccncc1`?
MsrA inh: inactive; HGIII-sPLA2 inh: inactive; rCAG binder: inactive; PG9 binder: inactive; MsrA act: inactive

How did O=C(N/N=C\c1ccc(O)c([N+](=O)[O-])c1)c1ccccc1-n1cccc1 do in these assays?
MsrA inh: 6.6; HGIII-sPLA2 inh: inactive; rCAG binder: inactive; PG9 binder: inactive; MsrA act: inactive; MsrA conf: inactive

How did CC(C)CNS(=O)(=O)CC1NCc2cc3c(cc21)OCO3 (centres undefined) do in these assays?
HGIII-sPLA2 inh: inactive; rCAG binder: inactive

What do the screens show for `Cc1ccc(C(=O)Nc2cccc(C(F)(F)F)c2)cc1NC(=O)c1csc(-c2ccncc2)n1`?
MsrA act: inactive

How did COc1cc(/C=N/NC(=O)c2cccc(NC(=O)c3ccccc3C)c2)ccc1O do in these assays?
MsrA inh: inactive; HGIII-sPLA2 inh: inactive; rCAG binder: inactive; PG9 binder: inactive; MsrA act: inactive

What do the screens show for `C=CCn1cnc2scc(-c3ccc(OC)cc3)c2c1=O`?
MsrA inh: inactive; HGIII-sPLA2 inh: inactive; rCAG binder: inactive; PG9 binder: inactive; MsrA act: inactive

How did Cn1cc(-c2ccccc2C(=O)O)c(=O)c2cc(Cl)ccc21 do in these assays?
MsrA inh: 4.9; HGIII-sPLA2 inh: inactive; rCAG binder: inactive; PG9 binder: inactive; MsrA act: inactive; MsrA conf: inactive

How did COC(=O)[C@]12C[C@H](CC(=O)NCc3cccs3)C(=O)N(CCC3=CCCCC3)C1=C[C@H](C(C)C)O[C@@H]2C1CC1 do in these assays?
HGIII-sPLA2 inh: inactive; rCAG binder: inactive

What do the screens show for `Cn1cc(/C=N\NC(=O)c2cccs2)c2ccccc21`?
MsrA inh: 8.3; HGIII-sPLA2 inh: inactive; rCAG binder: inactive; PG9 binder: inactive; MsrA act: inactive; MsrA conf: inactive

How did N/C(=N\N=C\c1cccc(O)c1)c1nonc1N do in these assays?
MsrA inh: 6.0; HGIII-sPLA2 inh: inactive; rCAG binder: inactive; PG9 binder: inactive; MsrA act: inactive; MsrA conf: inactive

How did COC(=O)C1=C(C)NC(=S)N(C(C)=O)C1c1ccc(OC)c(OC)c1 (centres undefined) do in these assays?
MsrA inh: 4.7; HGIII-sPLA2 inh: inactive; rCAG binder: inactive; PG9 binder: inactive; MsrA act: inactive; MsrA conf: inactive

Results for C(=N\N=C\c1cccs1)/c1cccs1 ?
MsrA inh: 5.1; HGIII-sPLA2 inh: inactive; rCAG binder: inactive; PG9 binder: inactive; MsrA act: inactive; MsrA conf: 4.7

What do the screens show for `C=CCn1c(NC(=O)c2ccco2)nc2ccccc21`?
MsrA inh: 4.8; HGIII-sPLA2 inh: inactive; rCAG binder: inactive; PG9 binder: inactive; MsrA act: inactive; MsrA conf: inactive

How did COC(=O)C1CN(C2CCCC2)CCS(=O)(=O)N1Cc1cn(Cc2ccc(F)cc2)nn1 (centres undefined) do in these assays?
HGIII-sPLA2 inh: inactive; rCAG binder: inactive

What do the screens show for `COC(=O)C1=C(C)NC(=O)NC1c1ccc(OC)c(OC)c1` (centres undefined)?
MsrA inh: inactive; HGIII-sPLA2 inh: inactive; rCAG binder: inactive; PG9 binder: inactive; MsrA act: inactive

What do the screens show for `CC1S/C(=N/N=C/c2cccs2)NC1=O` (centres undefined)?
MsrA inh: 5.0; HGIII-sPLA2 inh: inactive; rCAG binder: inactive; PG9 binder: inactive; MsrA act: inactive; MsrA conf: inactive

How did Cc1ccc(/C=N/NC(=O)c2ccco2)s1 do in these assays?
MsrA inh: 5.6; HGIII-sPLA2 inh: inactive; rCAG binder: inactive; PG9 binder: inactive; MsrA act: inactive; MsrA conf: 4.9

How did COc1ccc(C(=O)c2ccccc2C(=O)c2ccccc2)cc1 do in these assays?
MsrA inh: inactive; HGIII-sPLA2 inh: inactive; rCAG binder: inactive; PG9 binder: inactive; MsrA act: inactive

What do the screens show for `COc1ccc(-n2c(COc3ccccc3)nnc2SCC(=O)Nc2ccccc2-c2ccccc2)cc1`?
HGIII-sPLA2 inh: inactive; rCAG binder: inactive

How did Cc1cccc(C)c1NC(=O)c1nc(S(=O)(=O)Cc2ccccc2)ncc1Cl do in these assays?
MsrA inh: inactive; HGIII-sPLA2 inh: inactive; rCAG binder: inactive; PG9 binder: inactive; MsrA act: inactive

Screening results deposited in PubChem BioAssay by The Scripps Research Institute Molecular Screening Center.
